Assay results: publication PMC6792352, “Limited Chemical Structural Diversity Found to Modulate Thyroid Hormone Receptor in the Tox21 Chemical Library” (Environmental Health Perspectives, 2019)
Counter-ions that a name gives are not always drawn.

These compounds were tested on thyroid hormone receptor (endogenous TRα and TRβ). Conditions: read-out: Average AC50 (uM) GH3-TRE-Antag, antagonist mode, 1 nM T3, no GH3 cytotoxicity hit.
Design: species or system GH3-TRE-Luc (rat pituitary); GH3-TRE-Luc luciferase reporter, antagonist mode against 1 nM T3, loss of signal, qHTS
`CCCCCCCCCCCC(=O)N(C)CC(=O)O` [N-Dodecanoyl-N-methylglycine] gave an AC50 of over 90 µM.
For `CCCCCCCCCCCCSC#N` [Lauryl thiocyanate], the AC50 was 42.6 µM.
Compound `O=C(O)[C@@H]1[C@H](C(=O)O)[C@H]2CC[C@@H]1O2` [Endothal] has an AC50 of 77.2 µM.
In the case of `O=S(=O)(NS(=O)(=O)C(F)(F)F)C(F)(F)F` [1-Hexyl-3-methylimidazolium bis(trifluoromethylsulfonyl)imide], the AC50 is reported as 66.1 µM.
For `C1COC(NC(C2CC2)C2CC2)=N1` [Rilmenidine], the AC50 was 29.6 µM.
With `Nc1ccc(Oc2ccc(Cl)cc2)cc1` [4-Chloro-4'-aminodiphenyl ether] the AC50 was 40.7 µM.
`CCCCCCCCCCCCNC(=N)N` [Dodine] gave an AC50 of 2.89 µM.
`CC(C)CCC[C@@H](C)[C@H]1CC(=O)C2=C3CC[C@H]4C[C@@H](O)CC[C@]4(C)[C@H]3CC[C@@]21C` [Colestolone] gave an AC50 of 7.21 µM.
`O=c1[nH]c2ccc([S+]([O-])CCN3CCC(Cc4ccc(F)cc4)CC3)cc2o1` (stereo not drawn) [Besonprodil] gave an AC50 of 75.9 µM.
In the case of `c1ccc2c(c1)[nH]c1cnccc12` [Norharman], the AC50 is reported as 45.1 µM.
Compound `Cc1cccc(C)c1Nc1ncccc1C(=O)O` [Metanixin] has an AC50 of 28.2 µM.
Work on `CC1(C)[C@H](C(=O)OCc2coc(Cc3ccccc3)c2)[C@@H]1/C=C1\CCSC1=O` [Kadethrin] yielded an AC50 of 48.4 µM.
Compound `Cc1ccc(C(C)c2ccc(C)c(C)c2)cc1C` [1,1-Bis(3,4-dimethylphenyl)ethane] has an AC50 of 70.8 µM.
`CCN(Cc1cccc(S(=O)(=O)O)c1)c1ccc(C(=C2C=CC(=[N+](CC)Cc3cccc(S(=O)(=O)[O-])c3)C=C2)c2ccccc2)cc1` [FD&C Green No. 1] showed an AC50 of 66.2 µM.
Work on `COC(=O)c1cc(Oc2ccc(Cl)cc2Cl)ccc1[N+](=O)[O-]` [Bifenox] yielded an AC50 of 74 µM.
`CC[C@H](C)COC(=O)/C=C/c1ccc(N=Cc2ccc(OC)cc2)cc1` [(+)-2-Methylbutyl-4-methoxybenzyladine-4'-aminocyannate] gave an AC50 of 62 µM.
`CCCCCCCCCC=CCC1CC(=O)OC1=O` (stereo not drawn) [(2-Dodecenyl)succinic anhydride] showed an AC50 of 74.5 µM.
`CC(C)=CCC[C@](C)(O)[C@@H]1CC=C(C)CC1` [Levomenol] showed an AC50 of 38 µM.
Work on `Nc1ccc(Br)cc1` [4-Bromoaniline] yielded an AC50 of 47.9 µM.
In the case of `CCC(=O)NCC[C@@H]1CCc2ccc3c(c21)CCO3` [Ramelteon], the AC50 is reported as 39.2 µM.
Compound `O=C(c1ccccc1)c1ccc(O)cc1O` [2,4-Dihydroxybenzophenone] has an AC50 of 87 µM.
`CN(C)[C@@H]1C(O)=C(C(N)=O)C(=O)[C@@]2(O)C(O)=C3C(=O)c4c(O)ccc(Cl)c4[C@@](C)(O)[C@H]3C[C@@H]12` [Chlortetracycline hydrochloride] showed an AC50 of over 20 µM.
With `C[C@]12CC[C@@H]3c4ccc(O)cc4CC[C@H]3[C@@H]1C[C@@H](O)[C@@H]2O` [Estriol] the AC50 was over 50 µM.
For `CCCCCC(C=O)=Cc1ccccc1` [Pentylcinnamaldehyde], the AC50 was over 50 µM.
`CCN(C(=O)c1cc(C)cc(OC[C@H](C)Nc2ccncc2)c1)C(C)C` [GW473178E methyl benzene sulphonic acid] gave an AC50 of 51.7 µM.
`COc1ccccc1/C=C/C=O` [trans-2-Methoxycinnamaldehyde] was tested, and the AC50 was 47.6 µM.
Compound `CN1CCN2c3ncccc3Cc3ccccc3C2C1` (stereo not drawn) [Mirtazapine] has an AC50 of 15.4 µM.
`O=[N+]([O-])c1cc[n+]([O-])cc1` [4-Nitropyridine-1-oxide] was tested, and the AC50 was 80.5 µM.
`CCOC(=O)C(C)OC(=O)c1cc(Oc2ccc(C(F)(F)F)cc2Cl)ccc1[N+](=O)[O-]` (stereo not drawn) [Lactofen] showed an AC50 of 81.8 µM.
Work on `CC(C)CCCCCCCCCCCCCCC(=O)O` [Isooctadecanoic acid] yielded an AC50 of 16.3 µM.
With `COC(=O)[C@H]1[C@H]2C[C@@H]3c4[nH]c5cc(OC)ccc5c4CCN3C[C@H]2C[C@@H](OC(=O)COc2ccc(OC)cc2)[C@@H]1OC` [Mefeserpine] the AC50 was 21.6 µM.
`CCC(COC(=O)c1cc(OC)c(OC)c(OC)c1)(c1ccccc1)N(C)C` (stereo not drawn) [Trimebutine maleate] was tested, and the AC50 was 16.3 µM.
In the case of `CC(C)Oc1cccc(NC(=O)c2ccccc2C(F)(F)F)c1` [Flutolanil], the AC50 is reported as over 90 µM.
`CCN(CC)CCNC(=O)c1cc(Br)c(N)cc1OC` [Bromopride] gave an AC50 of 38.6 µM.
Compound `Cc1cc(C(F)(C(F)(F)F)C(F)(F)F)ccc1NC(=O)c1cccc(I)c1C(=O)NC(C)(C)CS(C)(=O)=O` [Flubendiamide] has an AC50 of 33.5 µM.
Compound `CCN(CC)CCCC(C)Nc1c2ccc(Cl)cc2nc2ccc(OC)cc12` (stereo not drawn) [Quinacrine dihydrochloride dihydrate] has an AC50 of 29.4 µM.
`COc1cccc(C(=O)NN(C(=O)c2cc(C)cc(C)c2)C(C)(C)C)c1C` [Methoxyfenozide] gave an AC50 of 55.4 µM.
Work on `NCCN1CCNCC1` [1-(2-Aminoethyl)piperazine] yielded an AC50 of over 90 µM.
Compound `CC(=O)Oc1ccc(C2(c3ccc(OC(C)=O)cc3)Oc3ccccc3NC2=O)cc1` [Bisoxatin acetate] has an AC50 of 3.76 µM.
